Compound activity deposited in PubChem BioAssay by National Center for Advancing Translational Sciences (NCATS).
POLI inh = qHTS for Inhibitors of Polymerase Iota; Pol iota fluorescent replication assay, 10 min; Potency, µM (highest dose often 115 µM), most hits filed as inhibitors; hit rate 1% among 390,000; DNA polymerase iota (Homo sapiens), Q9UNA4
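Fluorescent replication assay read twice, at 0 min and 10 min after adding 50 nM (final) substrate. Enzyme (10 nM) and compounds were first incubated 15 min at room temperature; enzyme-free buffer wells were negative controls.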
POLK inh = qHTS for Inhibitors of Polymerase Kappa | DNA polymerase kappa (Homo sapiens), Q9UBT6 | purified Pol kappa, fluorescent DNA synthesis assay, 10 min | Potency, µM (highest dose often 107 µM), most hits filed as inhibitors | hit rate 0.53% among 400,000 | AID 588579, 2011
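10 nM Pol kappa preincubated 15 min at room temperature with compounds, then reaction started with substrate at 50 nM final. Fluorescence read kinetically at 0 and 10 min; buffer-only wells served as negative control.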
WRN inhibitor = qHTS for Inhibitors of WRN Helicase; AID 651768, 2012; WRN helicase unwinding, fluorescent forked duplex, kinetic; Bifunctional 3'-5' exonuclease/ATP-dependent helicase WRN (Homo sapiens), Q14191; hit rate 0.46% among 360,000; Potency, µM (top dose mostly 114 µM), actives largely listed as inhibitors; further: nearly all actives have a fitted effect of over 55% in size
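Fluorescence dequenching readout, ex 525 nm/em 598 nm, kinetic mode: forked duplex DNA (100 nM final) with adjacent fluorophore and quencher unwound by WRN (20 nM final) with 2 mM ATP. Compound preincubation 15 min, room temperature.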
Pol eta inh = qHTS for Inhibitors of Polymerase Eta | DNA polymerase eta (Homo sapiens), Q9Y253 | Potency, µM (titrated, usually from 114 µM), usual class: inhibitors | AID 588591, 2011 | recombinant Pol eta, fluorescent DNA replication assay | hit rate 1.2% among 390,000
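Fluorescent replication assay: 50 nM final substrate added after a 15 min room-temperature compound preincubation with 10 nM enzyme. Signal taken at 0 min and again at 10 min.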
FEN1 inhibitor = qHTS Assay for the Inhibitors of Human Flap endonuclease 1 (FEN1). AID 588795, 2011. hit rate 0.35% among 390,000. Recombinant FEN1 flap cleavage, fluorescence, 15 min. Potency, µM (highest dose often 114 µM), most hits filed as inhibitors; further: nearly all actives have a fitted effect of over 65% in size
Target sequence (P39748 whole entry, looked up): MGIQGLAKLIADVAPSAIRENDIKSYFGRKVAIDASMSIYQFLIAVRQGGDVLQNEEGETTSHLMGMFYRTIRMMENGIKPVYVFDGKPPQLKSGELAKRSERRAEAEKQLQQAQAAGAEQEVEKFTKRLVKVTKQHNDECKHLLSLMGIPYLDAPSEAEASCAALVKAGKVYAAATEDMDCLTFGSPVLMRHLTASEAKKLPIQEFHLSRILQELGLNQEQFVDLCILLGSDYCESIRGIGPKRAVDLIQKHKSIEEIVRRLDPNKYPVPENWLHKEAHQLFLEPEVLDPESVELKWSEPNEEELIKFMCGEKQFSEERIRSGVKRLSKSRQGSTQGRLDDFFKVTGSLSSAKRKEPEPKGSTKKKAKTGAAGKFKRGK
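FEN1 at 10 nM, compound pretreatment for 15 min (room temperature), 50 nM final substrate to initiate; endpoint reads at 0 and 15 min; DMSO-only plates used as vehicle background.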
Pol beta inh = qHTS Assay for Inhibitors of DNA Polymerase Beta; AID 485314, 2010; Potency, µM (titrated, usually from 114 µM), usual class: inhibitors; Pol beta primer extension/strand displacement, fluorescence kinetic; hit rate 1.3% among 340,000; P06746
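Kinetic readout of DNA synthesis with strand displacement by Pol beta. Compound and 10 nM enzyme sit 15 min at room temperature; 50 nM substrate starts the reaction, read immediately and at 10 min.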
Of the large screens only hits and unclear results are named; the others gave an inactive call. Most compounds without a hit are left out; they make up all but 2.4% or so of the library. The call rests on the fitted dose curve; in most records, active means well fitted curve in the direction sought with a large enough effect; inconclusive means small, poorly fitted or top-dose-only effect, or another doubt; inactive means no such curve, though single readings can be large; an effect the other way counts as inactive or inconclusive.

O=C1NC(Cc2ccc(O)cc2)c2nc3ccccc3c(=O)n2-c2ncccc21 (configuration not stated)	none (no result: POLI inh, POLK inh, FEN1 inhibitor, Pol beta inh)
Cc1nnn(-c2nonc2N)c1C(=O)N/N=C/c1ccccc1O	POLI inh inconclusive, Pol eta inh inconclusive, Pol beta inh 45µM
CCOC(=O)c1cccc(NC(=O)N2CCC(CN3CCCCCC3)CC2)c1	none (no result: WRN inhibitor)
Cc1cnc(CNC(=O)c2csc([C@@H]3C[C@H](O)[C@@H](CO)O3)n2)cn1	none (no result: POLI inh, POLK inh, Pol eta inh, FEN1 inhibitor, Pol beta inh)
CCOC(=O)c1ccccc1NC(=O)c1sc2ncn(CC)c(=O)c2c1C	none (no result: WRN inhibitor)
NS(=O)(=O)c1ccc(CCNC(=O)c2cc3ccccc3s2)cc1	POLI inh 22.4µM, POLK inh inconclusive, Pol eta inh 28.2µM, FEN1 inhibitor inconclusive, Pol beta inh 44.7µM
Cc1oc(C)c2c(=O)ccc3c(c12)OC(N)=C(C#N)C3c1ccc(F)cc1 (configuration not stated)	POLI inh inconclusive, POLK inh inconclusive, Pol eta inh inconclusive, Pol beta inh 20µM
CCCCSCCCNC(=O)c1cc(-c2cccnc2)nc2ccc(S(=O)(=O)N3CCC(C)CC3)cc12	none (no result: WRN inhibitor)
N#Cc1ccccc1CSc1nnc2ccc3ccccc3n12	none (no result: WRN inhibitor)
O=C1C=C(NCc2ccc(Cl)cc2)CC(c2ccco2)C1 (configuration not stated)	POLI inh inconclusive, Pol eta inh inconclusive, Pol beta inh inconclusive
O=C(COC(=O)c1cc(-c2ccccc2Cl)nc2ccccc12)Nc1ncc(C(F)(F)F)cc1Cl	POLI inh inconclusive, POLK inh inconclusive, Pol eta inh inconclusive, Pol beta inh 31.6µM
Cc1cccc(N2CC(C(=O)Nc3nnc(SCC(=O)NCC4CCCO4)s3)CC2=O)c1 (configuration not stated)	POLI inh inconclusive, POLK inh inconclusive, WRN inhibitor inconclusive, Pol eta inh 20µM
CC(=O)N1CCc2cc(S(=O)(=O)CCC(=O)NCc3cccs3)ccc21	none
COC(=O)CCC(=O)OC1(C)C(=O)C2=CN(C3CC3)C(c3ccc(OC)cc3)=CC2=C(Br)C1=O (configuration not stated)	POLI inh inconclusive, Pol eta inh 79.4µM (no result: Pol beta inh)
COc1ccc(/C=N\NC(=O)c2ccc(-c3ccccc3)cc2)c(OC)c1OC	none
Cc1ccc(OCC(=O)N(Cc2ccco2)Cc2ccc(C)o2)cc1	none (no result: WRN inhibitor)
O=C(Nc1ccc(Cl)cc1Cl)[C@@H]1CC=C[C@@H]2CCN(C3CCCCC3)C(=O)[C@@H]21	none (no result: WRN inhibitor, Pol eta inh, Pol beta inh)
OCc1ccccc1-c1cnc2sc(NCc3ccc(F)cc3)nn12	none (no result: POLI inh, POLK inh, Pol eta inh, FEN1 inhibitor, Pol beta inh)
CN(C)c1ccc(C=Nc2ccccc2C(N)=O)cc1	POLI inh 89µM
COc1cc(Cl)c(C)cc1NC(=O)c1ccccc1NC(=O)CN1CCOCC1	POLI inh inconclusive, POLK inh inconclusive, Pol eta inh 79.4µM, Pol beta inh inconclusive
COc1ccc(-n2c(=S)[nH]c3cc(C(=O)NCc4ccco4)ccc3c2=O)cc1OC	none
CC(=O)Nc1ccc(NC(=O)COC(=O)c2ccc(S(=O)(=O)NCc3ccco3)cc2)cc1	none (no result: Pol beta inh)
COc1ccc(OC)c(CNC(=O)c2ccc(NC(=O)c3nsc4ccccc34)cc2)c1	POLI inh 89µM (no result: WRN inhibitor)
C#CCOCCOCCOCCNc1nc(N2CCN(C(=O)CCCCCCCCCCNC(=O)[C@H]([C@@H](C)CC)n3cc(CCCCCN)nn3)CC2)nc(N2CCN(C(=O)CCCCCCCCCCNC(=O)[C@H](CCCCN)n3cc(CCCC(=O)O)nn3)CC2)n1	FEN1 inhibitor inconclusive (no result: Pol beta inh)
COc1ccc(-n2nnnc2SCC(=O)Nc2ccc3c(c2)OCCO3)cc1OC	POLI inh 50µM, Pol eta inh inconclusive
O=C1C=CC(=O)N1c1ccc2c(c1)C(NC(=O)C(F)(F)F)c1ccccc1-2 (configuration not stated)	WRN inhibitor 56.2µM (no result: Pol beta inh)
CC(=O)c1cccc(NC(=O)CSc2ccc(-c3ccccn3)nn2)c1	FEN1 inhibitor inconclusive
CCOc1ccc(NC(=O)CCC(=O)NNC(=O)COc2ccc(C)cc2Br)cc1	POLI inh 70.8µM, Pol beta inh inconclusive
O=C(NC1CCCCC1)C1c2ccccc2OCC(=O)N1C1CC1 (configuration not stated)	none (no result: POLI inh, POLK inh, Pol eta inh, FEN1 inhibitor, Pol beta inh)
O=C(OCc1cc(=O)n2c(n1)sc1ccccc12)c1ccc(O)cc1O	POLI inh 40µM, POLK inh 79µM, Pol eta inh inconclusive, Pol beta inh 2.8µM
CC(=O)c1c(C)[nH]c(C(=O)OCC(=O)Nc2ncc(Cl)c(C)c2Cl)c1C	POLI inh inconclusive, Pol eta inh 89.1µM, Pol beta inh inconclusive
COc1cc(/C=N/NC(=O)c2ccc(-c3ccccc3)cc2)cc(OC)c1OC	POLI inh inconclusive, POLK inh inconclusive, Pol eta inh inconclusive, Pol beta inh 35µM
Cc1ccc(S(=O)(=O)NC(=O)C2(C)CCN2C(=O)C2CCCCC2)cc1 (configuration not stated)	none (no result: POLI inh, POLK inh, Pol eta inh, FEN1 inhibitor, Pol beta inh)
